# According to PubChem BioAssay (Tox21):
# Values joined by “and” are separate entries in the source; they are usually repeats but may differ in a detail not shown here. Equal entries are not always repeated. Results filed as inconclusive are left out. Entries that show only a call come without a potency. Unmarked numbers belong to inactive results. Active and inactive are the calls of the source. Calls follow the shape of the dose curve; as a rule, active = well fitted inhibition curve with a large enough effect in the repeat runs; inconclusive = weak or mixed curves; inactive = flat fitted curve, though single readings scatter.
# Molecular target: Voltage-gated inwardly rectifying potassium channel KCNH2 (Homo sapiens) (UniProt Q12809)
# Sequence (Q12809 whole entry, looked up): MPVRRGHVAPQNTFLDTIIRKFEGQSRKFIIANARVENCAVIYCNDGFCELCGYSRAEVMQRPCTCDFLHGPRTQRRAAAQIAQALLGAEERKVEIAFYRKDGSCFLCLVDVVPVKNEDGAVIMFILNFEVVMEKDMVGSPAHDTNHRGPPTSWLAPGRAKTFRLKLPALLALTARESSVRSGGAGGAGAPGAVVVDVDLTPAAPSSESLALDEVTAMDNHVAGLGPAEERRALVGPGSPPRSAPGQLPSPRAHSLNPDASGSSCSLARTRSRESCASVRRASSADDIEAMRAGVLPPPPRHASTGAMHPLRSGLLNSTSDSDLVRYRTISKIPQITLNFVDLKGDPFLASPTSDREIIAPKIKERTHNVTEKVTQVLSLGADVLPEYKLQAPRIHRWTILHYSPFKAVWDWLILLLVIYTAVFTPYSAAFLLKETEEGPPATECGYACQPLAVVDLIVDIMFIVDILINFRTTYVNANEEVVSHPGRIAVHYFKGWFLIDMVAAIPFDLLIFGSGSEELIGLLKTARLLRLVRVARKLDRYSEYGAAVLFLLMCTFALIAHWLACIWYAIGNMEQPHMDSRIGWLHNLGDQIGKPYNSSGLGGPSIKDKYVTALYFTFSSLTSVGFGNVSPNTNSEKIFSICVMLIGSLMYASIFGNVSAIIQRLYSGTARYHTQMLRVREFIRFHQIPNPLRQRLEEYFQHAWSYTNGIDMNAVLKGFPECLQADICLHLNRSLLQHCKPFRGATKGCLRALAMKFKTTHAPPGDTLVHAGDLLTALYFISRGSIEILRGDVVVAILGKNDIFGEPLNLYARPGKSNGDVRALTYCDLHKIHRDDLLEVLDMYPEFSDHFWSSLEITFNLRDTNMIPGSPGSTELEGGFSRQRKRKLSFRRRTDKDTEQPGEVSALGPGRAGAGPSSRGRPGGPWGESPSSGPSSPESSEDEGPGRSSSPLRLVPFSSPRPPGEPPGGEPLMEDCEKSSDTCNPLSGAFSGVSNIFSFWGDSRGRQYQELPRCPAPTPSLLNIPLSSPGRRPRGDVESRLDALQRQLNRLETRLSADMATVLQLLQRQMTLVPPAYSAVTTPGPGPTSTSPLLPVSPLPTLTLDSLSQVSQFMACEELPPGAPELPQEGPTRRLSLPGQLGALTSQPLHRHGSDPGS
# Assay: Human Ether-a-go-go-Related Gene (hERG) channel small molecule antagonists: fluorescence cell-based qHTS assay (AID 1671200); also: nearly all actives have a fitted effect of over 50% in size
# Details: hERG-U2OS cells, FluxOR thallium flux fluorescence; series mostly up to 76.8 µM
# Excerpt: National Center for Advancing Translational Sciences [NCATS]
# U.S. Environmental Protection Agency [EPA]
# National Institutes of Environmental Health Sciences [NIEHS]
# National Toxicology Program [NTP]
# U.S. Food and Drug Administration [FDA]
# Mutations in the hERG channel cause Long QT (LQT) syndrome. LQT syndrome is a cardiac disorder which can cause ventricle arrhythmia and sudden death. Additionally, compounds which block the hERG channel can cause acquired LQT syndrome. Several FDA approved drugs have been removed from the market due to their hERG blocking activity. A cell-based hERG channel inhibition assay can be used to screen chemical compounds that inhibit hERG channel. This assay measures hERG channel activity using thallium ions as surrogate ions to measure potassium into the cells.
# Tox21 Assay Protocol Summary:
# hERG-U2OS cells were resuspended in culture medium and dispensed into 1536-well, black wall/clear-bottom plates at 1000cells/well/3uL using a Multidrop Combi dispenser (Thermo Fisher, Waltham, MA). After plates were incubated at 37 C overnight, 3 uL of Loading Buffer provided by FluxOR II Potassium Ion Channel Assay kit (Thermo, Carlsbad, CA) was added to each well. The assay plates were then incubated at room temperature in the dark for 1h. […] After the assay plates were incubated at room temperature for 10 min, 1 uL of Stimulus Buffer provided by FluxOR II Potassium Ion Channel Assay kit was added into each well and fluorescence intensity (480nm excitation/540nm emission) was continuously measured for 2 min at 1 second intervals using a Functional Drug Screening System (FDSS) 7000EX kinetic plate reader (Hamamatsu, Japan).
# Potency is read from the fitted curve at half-maximal effect.
Compound,Potency,"activity change, negative = inhibition"
CCOCN(C(=O)CS(=O)(=O)O)c1c(C)cccc1CC,inactive,–
C/C=C/C(=O)Oc1c(CCCCCC(C)C)cc([N+](=O)[O-])cc1[N+](=O)[O-],21.9 µM (active),–
CCCCCCCCCCCCCC[n+]1ccccc1,5.49 µM (active),–
C1CC(COCC2CO2)CCC1COCC1CO1 (stereo not given),inactive,–
C=C(c1ccc(C(=O)O)cc1)c1cc2c(cc1C)C(C)(C)CCC2(C)C,inactive,–
Cc1cnccn1,inactive,–
CCCCCCCC(C)=O,inactive,–
C[C@]12CC[C@H]3C(=CCc4cc(O)ccc43)[C@@H]1CCC2=O,inactive,–
NC(=O)c1nc(-c2cccc(-c3cc(F)ccc3OCC(F)(F)C(F)(F)F)c2)n[nH]1,43.6 µM (active),–
Nc1ncnc2c1ncn2[C@@H]1O[C@H](COP(=O)(O)O)[C@@H](O)[C@H]1O,inactive,–
Clc1nc2ccccc2s1,inactive,–
Oc1ccc(-c2ccc(O)cc2)cc1,inactive,–
O=C(O)Cc1ccc(OCCNC[C@H](O)c2ccccc2)cc1,inactive,–
CCc1cccc(C)c1,inactive,–
Oc1c(Br)cc(Br)c2cccnc12,inactive,–
CC(=O)C=O,inactive,–
CCCCN(C)C,inactive,–
C=CC(=O)OCCC#N,inactive,–
CCCC(CC)CCCCCCCN (stereo not given),28.2 µM (active),–
C(=C/c1ccccc1)/c1ccccc1,inactive,–

Compound,Potency,"activity change, negative = inhibition"
CCCCNc1c(C(=O)OCC)c(C)nc2c1cnn2CC,inactive,–
CCOC(=O)[C@@](C)(N)Cc1ccc(O)c(O)c1,inactive,–
CCCCCCOc1ccc(O)cc1,inactive,–
CCC(C)c1ccccc1 (stereo not given),inactive,–
Cc1ccc(-n2[nH]c(C)c(N=Nc3cccc(-c4cccc(C(=O)O)c4)c3O)c2=O)cc1C,inactive,–
CCC(=O)OCCc1ccccc1,inactive,–
CCOB(OCC)OCC,inactive,–
CCCC(O)C(O)CO (stereo not given),inactive,–
O=C(O)CC(=O)O,inactive,–
N[C@@H](CSSC[C@H](N)C(=O)O)C(=O)O,–,-0.819% [at 0.29 µM]
COC(=O)CC#N,inactive,–
CCCCCCCC/C=C\CCCCCCCC(=O)N(C)CC(=O)O,inactive,–
CCCCCCCC/C=C/CCCOC(C)=O,inactive,–
CCC1CCCCC1,inactive,–
Nc1ccc2cc3ccc(N)cc3nc2c1,inactive,–
[O]=[Zr],inactive,–
c1ccc(Nc2cccc3ccccc23)cc1,35.1 µM (active) and 17.4 µM (active),–
C=CC(C)(CCC=C(C)C)OC(=O)/C=C/c1ccccc1 (stereo not given),inactive,–
NC(=O)c1ccccc1N,inactive,–
Cn1cnc2ncnc(N)c21,inactive,–
